Source: PubChem BioAssay (NCI)
Compounds without any hit were thinned out: in the full panel of roughly 83,000, 20% have a hit.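 Interpretation: 100, growth as untreated; towards 0, rising growth inhibition; 0, no net growth; 0 to -100, cell death. Compounds scoring below 10 were considered active.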 A number with no mark means an inactive call. Active and inactive are the calls of the source.

System: SK-MEL-2 melanoma
Test: NCI-60 one-dose screen, 48 h (100 = growth as untreated, 0 = no growth, -100 = all killed)
Settings: 10 µM unless noted
Experimental: Growth inhibition of the SK-MEL-2 human tumor cell line is measured as a screen for anti-cancer activity. Cells are grown in 96 well plates and exposed to the test compound for 48 hours. Compounds are tested at a single concentration, which is 10^-5 M for most compounds. The reported endpoint is percent growth (GI% or GIPRCNT), where numbers from 0 - 100% represent growth inhibition, and numbers from -100% - 0 represent cell death. For example, a value of 40 represents 60% growth inhibition. A value of 0 means no net growth occurred over the course of the experiment. A value of -40 indicates 40% of cells at the beginning of the experiment died by the end of the experiment. A value of -100 means all cells are dead at the end of the experiment.
NCI-60 Human Tumor Cell Lines Screen was performed using the standard one-dose NCI protocol, which is described in more detail at https://dtp.cancer.gov/discovery_development/nci-60/default.htm.
Compounds with GIPRCNT values below 10 were considered active. Activity score was based on GIPRCNT using the following formula: […]
Score is 0 for GIPRCNT values of 100 or above, 50 for GIPRCNT values of 0, and 100 for GIPRCNT values of -100.

| SMILES | growth |
| --- | --- |
| COC(=O)Nc1nc2ccc(C(=O)c3cccc(I)c3)cc2[nH]1 | 12.1% |
| N#Cc1c(Nc2ccccc2)nn2cc(-c3nc4ccccc4s3)c(N)nc12 | 97.5% |
| COc1cc(-c2nc3sccn3c2-c2ccnc(NCCNS(=O)(=O)c3ccc(F)cc3)n2)ccc1F | -38.3% (active) |
| O=C(OCc1nc2nc(Cl)nc(N3CCOCC3)c2[nH]1)n1ccnc1 | -67.1% (active) |
| CCCCCCOc1ccc(/C=N/Nc2cc(C)nc3ccc(Br)cc23)cc1 | -14% (active) |
| Cc1cn(-c2cc(C(=O)Nc3cccc(C#Cc4cccc5[nH]nc(N)c45)c3)cc(C(F)(F)F)c2)cn1 | 5.21% (active) |
| COc1ccc(/C=C/C(=O)c2ccc(OC)c(OC)c2)cc1O | 99.9% |
| Clc1ccc(C2CC(c3cccc(Nc4ccncc4)c3)=NN2c2cc(Cl)cc(Cl)c2)cc1 (stereo not given) | 107% |
| Cc1cccc(Oc2ccc(Nc3ncnc4ccc(NC(=O)CNCCO)cc34)cc2Cl)c1 | 87.8% |
| COc1ccc(-c2nn(Cc3ccccc3)c3c2-c2oncc2CC3)cc1OC | 125% |
| CCC(=O)c1ccc(O)c(OC)c1 | 103% |
| CC(C)(C)OC(=O)N1C/C(=C\c2ccoc2)C(=O)/C(=C/c2ccoc2)C1 | 96.4% |
| Cc1c2c(cc[n+]1Cc1ccccc1)c1ccc(OCC3CCCCC3)cc1n2CC1CCCCC1 | -86.5% (active) |
| O=C(CCN1CCCC1)Nc1ccc2c(Nc3ccccc3)c3ccccc3nc2c1 | 41.4% |
| COc1cc2nc(-c3ccc(C(F)(F)F)cc3)cc(OCCCN3CCCCC3)c2cc1OC | 61.4% |
| CC(Oc1ccc(C(=O)NS(=O)(=O)C(C)(C)C)cc1C(F)(F)F)c1ccc(Oc2ccccc2)cn1 (stereo not given) | 35.5% |
| COc1cc(NCCN(CC(C)C)C2CCCC2)c2ncccc2c1 | 89.2% |
| COc1ccc(CC(C)=C(c2ccc(OCCN(C)C)cc2)c2ccc(OCCN(C)C)cc2)cc1 | 108% |
| NC(=O)CN1CCN(c2ccccc2Cl)CC1 | 92.4% |
| COc1ccc(C2=NN(C(C)=O)C(c3cn(Cc4ccc(Cl)cc4)c4ccccc34)C2)cc1 (stereo not given) | 91.1% |

| SMILES | growth |
| --- | --- |
| O=C1c2ccccc2-c2c1c1c(NCCCO)nc3ccccc3c1n2Cc1ccccc1 | 48.5% |
| CS(=O)(=O)OCCN(CCOS(C)(=O)=O)c1ccc(/C=N/Nc2ccc([N+](=O)[O-])cc2[N+](=O)[O-])cc1 | 118% |
| c1ccc(Cn2nc3c(c2-c2ccccc2)-c2oncc2CC3)cc1 | 102% |
| CCCCN(CCCC)CCc1c(C)cc(C)c(CCN(CCCC)CCCC)c1O | 1.41% (active) |
| Cn1c2c(Cl)c(Cl)ccc2c2cc(N)[nH]c(=O)c21 | 116% |
| ClCC1(Cn2cnc3c(Cl)nc(Cl)nc32)COC1 | 90.7% |
| COc1cc2oc(-c3cccc(C(=O)Nc4ccc(Cl)cc4)c3)cc(=O)c2c(OC)c1OC | 31.4% |
| O=C(N/N=C/c1cccc(O)c1)c1ccccc1Nc1cccc(C(F)(F)F)c1 | 111% |
| O=C(Nc1cccc(Cl)c1)Oc1c(Br)c(Br)c(Br)c(Br)c1Br | 79% |
| O=C1Nc2cc(-c3ccncc3)ccc2/C1=C/c1ccc[nH]1 | 106% |
| COc1cc(/C=C2\C(=O)N(Cc3ccc(Cl)cc3)c3ccccc32)cc(OC)c1OC | 90.2% |
| O=c1nc2n(nc1/C=C/c1ccco1)CC(c1ccc(Cl)cc1)=NN2 | 30.3% |
| COc1ccc(NC(=O)c2sc3nc(C)c(C(O)c4ccc(OC)cc4)cc3c2N)cc1 (stereo not given) | 45.6% |
| CC1(C)CCCN1CCCN1c2ccccc2Sc2ccc(Cl)cc21 | 117% |
| CC(=O)OCC(=O)[C@@]1(O)CC[C@H]2[C@@H]3CC(=C(Br)Br)C4=CC(=O)CC[C@]4(C)[C@H]3C(=O)C[C@@]21C | 78.7% |
| Cc1[nH]n(-c2cccc(Cl)c2)c(=O)c1/C=C1\C=Nc2ccc(Br)cc21 | 73.4% |
| CCCCCCCCCCCCCCCC(=O)OC[C@@]1(O)C[C@@]23CC[C@@H]4C(C)(C)[C@H](O)CC[C@@]4(C)[C@@H]2CC[C@H]1C3 | 104% |
| CC1CCN(C(=O)OCc2nc3nc(Cl)nc(N4CCOCC4)c3[nH]2)CC1 | -92% (active) |
| C/C(=C(/c1ccccc1)c1ccc(OCC(O)CN2CCOCC2)cc1)c1ccccc1 (stereo not given) | 98.9% |
| COc1ccc(-c2cnc(N)nc2-c2ccc(OC)cc2O)cc1 | 112% |
